According to ChEMBL document CHEMBL1201862, “PubChem BioAssay data set” (2004):
Screen size: about 57,000 sequences; about 5,100 (8.9%) were called active. Rule as the data show it: active = GI50 up to about 1.1 µM and inactive = higher. Only a sample is shown. Results with a measured potency or affinity are listed apart.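 How tested: cells in 96-well plates exposed to compound for 48 hours at five concentrations. GI50: concentration for 50% inhibition of growth.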

Tested on: HCT-116
Assay: NCI tumour cell line growth inhibition, 48 h

Substance	GI50
[Bis(aminomethyl)tetramethylenesilane]dichloropaltinum(II), CHEMBL2146205	11.5 µM
[Bis(aminomethyl)pentamethylenesilane]dichloropaltinum(II), CHEMBL2146202	2.48 µM
CISPLATIN, CHEMBL11359	4.12 µM
mu-(1,7-nanodiamine-N,N')bis-(cis-aminedichloroplatimum (II)), CHEMBL2146215	41.3 µM
[Bis(aminomethyl)pentamethylenesilane]tetrachloropaltinum(IV), CHEMBL2146204	1.13 µM
[Bis(aminomethyl)dimethylsilane]tetrachloroplatinum(IV), CHEMBL2146190	8.77 µM
[Bis(aminomethyl)diethylsilane]tetrachloroplatinum(IV), CHEMBL2146203	3.94 µM
[Bis(aminomethyl)tetramethylenesilane]tetrachloropaltinum(IV), CHEMBL2146189	4.18 µM
